# According to PubChem BioAssay (NCI):
# The panel holds about 83,000 compounds, 20% with a hit somewhere; the sample as a whole holds those more often.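 Single-dose data. Exposure time 48 hours. Values below 10 considered active.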 Values without a mark were called inactive. Active and inactive are the calls of the source.
# Tests used:
# Assay in all cases: NCI-60 one-dose screen, 48 h (100 = growth as untreated, 0 = no growth, -100 = all killed)
# Settings in all cases: 10 µM unless noted
# HCT-15 colon = tested on: HCT-15 colon
# HT29 colon = tested on: HT29 colon
# SNB-75 CNS = tested on: SNB-75 CNS
# SNB-19 CNS = tested on: SNB-19 CNS
# U251 CNS = tested on: U251 CNS
# PC-3 prostate = tested on: PC-3 prostate
# SK-MEL-5 melanoma = tested on: SK-MEL-5 melanoma
# UACC-62 melanoma = tested on: UACC-62 melanoma
# SK-MEL-28 melanoma = tested on: SK-MEL-28 melanoma
# SK-MEL-2 melanoma = tested on: SK-MEL-2 melanoma
# EKVX NSCLC = tested on: EKVX NSCLC
# SN12C renal = tested on: SN12C renal
# UO-31 renal = tested on: UO-31 renal
# TK-10 renal = tested on: TK-10 renal
# ACHN renal = tested on: ACHN renal
# CAKI-1 renal = tested on: CAKI-1 renal
# A498 renal = tested on: A498 renal
# CCRF-CEM leukemia = tested on: CCRF-CEM leukemia
# MOLT-4 leukemia = tested on: MOLT-4 leukemia
# LOX IMVI melanoma = tested on: LOX IMVI melanoma
Structure (SMILES),growth (HCT-15 colon),growth (HT29 colon),growth (SNB-75 CNS),growth (SNB-19 CNS) [%],growth (U251 CNS),growth (PC-3 prostate),growth (SK-MEL-5 melanoma),growth (UACC-62 melanoma) [%],growth (SK-MEL-28 melanoma),growth (SK-MEL-2 melanoma),growth (EKVX NSCLC) [%],growth (SN12C renal),growth (UO-31 renal),growth (TK-10 renal) [%],growth (ACHN renal),growth (CAKI-1 renal),growth (A498 renal),growth (CCRF-CEM leukemia),growth (MOLT-4 leukemia),growth (LOX IMVI melanoma)
O=c1[nH]c2c(s1)CCCC2CN1CCCCC1 (configuration not stated),107%,95.2%,83.8%,110,102%,91.9%,99.8%,113,99.3%,97.2%,105,103%,89.3%,93,97.6%,99%,95.8%,109%,,
O=C(N/N=C/c1cccnc1)c1ccccc1Nc1cccc(C(F)(F)F)c1,71.7%,91.7%,83%,84.8,92.1%,88.8%,74.3%,102,85.5%,101%,89.2,159%,76.4%,97.2,100%,79.6%,75.6%,-52.4% (active),62.7%,
Cc1nc2sc(C(=O)Nc3cccc(Br)c3)c(N)c2cc1C(=O)c1ccc(C(F)(F)F)cc1,88.1%,90.3%,55%,82.3,58.7%,70.2%,91%,82.7,92.1%,104%,87.7,71%,86.3%,90.8,49.7%,79.8%,109%,82.1%,94.7%,
COc1ccc(C(=O)/C=C/c2c(OC)cc(OC)cc2OC)c(OC)c1,5.27% (active),1.7% (active),8.7% (active),33.6,15.5%,6.39% (active),-5.47% (active),11.9,56.8%,-9.11% (active),59.1,28.8%,31.8%,44.3,26.9%,-1.02% (active),,9.01% (active),33.6%,
Cn1c2c(Cl)c(Cl)ccc2c2cc(N)[nH]c(=O)c21,97.1%,92.8%,77.7%,98.4,93.8%,64.6%,81.7%,87.2,103%,116%,59.9,92%,54.4%,120,82.6%,-23.4% (active),56.5%,81.3%,,
CCOC(=O)c1c(C)nc2c(c1N)C(=O)C(=O)N2Cc1ccc(C(F)(F)F)cc1,24.1%,65.1%,62.2%,59.3,41%,43.7%,66.7%,42.8,74.8%,77%,79.5,74.1%,54.1%,107,,,72.6%,39.4%,60.1%,54.1%
COc1cc(C(=O)c2cnc(-c3ccc4cc[nH]c4c3)[nH]2)cc(OC)c1OC,6.36% (active),-21.6% (active),9.22% (active),23.1,10%,18%,-63% (active),29.4,55.9%,35.8%,28.2,20.5%,11.4%,33.3,,8.22% (active),,5.89% (active),7.06% (active),8.42% (active)
CC1(C)CC[C@]2(C(=O)NCC#CCN3CCOCC3)CC[C@]3(C)C(=CC[C@@H]4[C@@]5(C)Cc6c([nH]c7ccccc67)C(C)(C)[C@@H]5CC[C@]43C)[C@@H]2C1,93.5%,83.5%,98.2%,93.1,87.9%,58.6%,88.8%,49.3,67.7%,94.6%,96.8,94.4%,81.6%,95.7,,81.9%,,83.1%,72.3%,94.6%
CC(C)(C#N)N1CCN(c2ccccc2Cl)CC1,103%,96.4%,102%,118,102%,102%,114%,112,112%,103%,97.2,108%,81.8%,104,,94.5%,,100%,97.8%,87.3%
c1ccc(Cn2nc3c(c2-c2ccccc2)-c2oncc2CC3)cc1,99.3%,96.3%,84.6%,102,87.9%,68.5%,84.8%,76.2,94.4%,102%,90.1,95.3%,82.7%,107,97.6%,77.9%,89.4%,80.4%,79.8%,
O=C(Cc1ccc(/C=C/C(=O)c2ncc[nH]2)cc1)Nc1ccc(C(F)(F)F)cc1,-51.6% (active),-32.5% (active),43.6%,15.3,-88.8% (active),36.6%,47.7%,46.5,67.3%,100%,71.8,29.5%,-41.7% (active),87.5,,68.7%,,-9.03% (active),6.36% (active),-80% (active)
O=C1NC(=S)NC(=O)C1=Cc1cn(Cc2ccccn2)c2ccccc12,42.9%,72.2%,52.8%,53.4,31.5%,47.5%,73.6%,70.5,73.4%,89.7%,84.7,66.6%,59.2%,72.7,82.2%,7.91% (active),-86.4% (active),31.3%,66%,
Clc1ccc(C2CC(c3cccc(Nc4ccncc4)c3)=NN2c2ccccc2)cc1 (configuration not stated),-48.4% (active),-9.64% (active),76.2%,79.7,-11.4% (active),36%,68.6%,93.9,9.8% (active),83.7%,89.8,76.6%,63.2%,57.4,,52.6%,,36.7%,-6.03% (active),25.6%
CCOC(=O)c1cnc2c(cnn2CC)c1NN=C(C)C,86%,84.7%,69%,87.6,90.4%,98.4%,90.4%,79.3,113%,40%,93,105%,68.4%,87.3,84.1%,100%,68%,92%,81%,
Nc1nnc2cc(Cl)ccc2n1,94.2%,119%,91.6%,104,98.4%,77%,102%,93.1,114%,-25.9% (active),112,90.1%,89.8%,136,89.9%,112%,54%,87.7%,111%,
NC(=O)c1cccc(-n2ccc3cc(NC(=O)Nc4cc(C(F)(F)F)cc(C(F)(F)F)c4)ccc32)n1,37.1%,52.6%,41%,42,36.7%,32.4%,69%,52.9,69.3%,76.6%,40.5,35.9%,47.4%,62.8,39.9%,41.4%,,53.7%,26.4%,
CCCCCOc1ccc(/C=N/Nc2cc(C)nc3ccc(Br)cc23)cc1,-91.4% (active),4.52% (active),85.5%,43.2,-65% (active),27.3%,89.1%,93.2,-74.3% (active),105%,76.3,-88.8% (active),-94.1% (active),19.1,-26.2% (active),43.6%,,3.51% (active),-21.8% (active),
